Holding throughout (test): DAPPL (digital affinity profiling via proximity ligation, sequencing); 10 mM Tris-HCl pH 7.5, 50 mM NaCl, 1 mM DTT, 4% glycerol, room temperature, 30 min; GST-TFs on glutathione beads, 16-mer random dsDNA library, 0.1% formaldehyde crosslink after washing; high values mean tight binding
For one assay, the target named is T1, FEV (Homo sapiens, UniProt Q99581 1-238).
T1 sequence: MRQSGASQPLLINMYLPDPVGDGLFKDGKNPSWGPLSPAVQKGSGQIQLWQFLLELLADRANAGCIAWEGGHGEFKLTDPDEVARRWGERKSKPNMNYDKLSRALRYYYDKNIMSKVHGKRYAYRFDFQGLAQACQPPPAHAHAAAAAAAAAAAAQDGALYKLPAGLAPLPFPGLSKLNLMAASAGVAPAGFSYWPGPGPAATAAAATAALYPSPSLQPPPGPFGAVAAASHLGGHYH
The following applies: protein: recombinant; tags: N-terminal GST; dsDNA, one strand shown. The gist of the method:
(§1)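 Human transcription factors fused to GST were expressed in yeast, captured on glutathione beads, given DNA barcodes and pooled with a GST-only negative control. Pools were incubated with 200 nmole of a 16-mer random double-stranded DNA library in Tris/NaCl/DTT/glycerol buffer at room temperature for 30 min. They were then washed, crosslinked with 0.1% formaldehyde, proximity-ligated (BsaI/T4 ligase, 1 h, 37 °C), PCR-amplified and sequenced on an Illumina NextSeq500. Binding signal is each 6-mer's read frequency for a factor divided by its frequency for the GST control.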

Another assay concerns the target ETV5 (Homo sapiens, UniProt P41161 1-510). The following applies: protein: recombinant; tags: N-terminal GST; dsDNA, one strand shown. The gist of the method:
as §1

The next assay has as its target HSF1 (Homo sapiens, UniProt Q00613 1-529). The conditions noted are these: protein: recombinant; tags: N-terminal GST; chain copies: 3; dsDNA, one strand shown. In short, it runs like this: as §1
The next assay deals with T2, SPIC (Homo sapiens, UniProt Q8N5J4 1-248).
T2 sequence: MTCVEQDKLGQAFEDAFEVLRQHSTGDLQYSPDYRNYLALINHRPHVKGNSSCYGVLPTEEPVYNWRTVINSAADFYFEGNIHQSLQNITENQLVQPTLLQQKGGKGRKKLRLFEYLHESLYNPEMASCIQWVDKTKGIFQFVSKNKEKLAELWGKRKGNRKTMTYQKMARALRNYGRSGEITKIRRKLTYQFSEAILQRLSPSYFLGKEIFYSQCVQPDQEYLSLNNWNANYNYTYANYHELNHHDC
The conditions noted are these: protein: recombinant; tags: N-terminal GST; dsDNA, one strand shown. In short, it runs like this: as §1

The target in a further assay is ELF4 (Homo sapiens, UniProt Q99607 1-663). The conditions noted are these: protein: recombinant; tags: N-terminal GST; dsDNA, one strand shown. The gist of the method:
as §1

Another assay concerns the target T3, ELK4 (Homo sapiens, UniProt P28324-2 1-405).
T3 sequence: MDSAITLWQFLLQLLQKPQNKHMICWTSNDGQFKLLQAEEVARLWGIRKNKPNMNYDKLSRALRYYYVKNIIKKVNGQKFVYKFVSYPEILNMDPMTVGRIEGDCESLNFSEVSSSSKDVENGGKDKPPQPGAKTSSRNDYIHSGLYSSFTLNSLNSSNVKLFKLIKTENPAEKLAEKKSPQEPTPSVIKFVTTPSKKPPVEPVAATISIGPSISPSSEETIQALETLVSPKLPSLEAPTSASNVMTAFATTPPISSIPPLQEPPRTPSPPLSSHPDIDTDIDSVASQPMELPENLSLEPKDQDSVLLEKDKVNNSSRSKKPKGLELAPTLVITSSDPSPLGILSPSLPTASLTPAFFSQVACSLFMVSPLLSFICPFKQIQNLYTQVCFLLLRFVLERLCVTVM
The conditions noted are these: protein: recombinant; tags: N-terminal GST; dsDNA, one strand shown. The gist of the method: as §1

A further assay deals with T4, ETV2 (Homo sapiens, UniProt O00321 1-342).
T4 sequence: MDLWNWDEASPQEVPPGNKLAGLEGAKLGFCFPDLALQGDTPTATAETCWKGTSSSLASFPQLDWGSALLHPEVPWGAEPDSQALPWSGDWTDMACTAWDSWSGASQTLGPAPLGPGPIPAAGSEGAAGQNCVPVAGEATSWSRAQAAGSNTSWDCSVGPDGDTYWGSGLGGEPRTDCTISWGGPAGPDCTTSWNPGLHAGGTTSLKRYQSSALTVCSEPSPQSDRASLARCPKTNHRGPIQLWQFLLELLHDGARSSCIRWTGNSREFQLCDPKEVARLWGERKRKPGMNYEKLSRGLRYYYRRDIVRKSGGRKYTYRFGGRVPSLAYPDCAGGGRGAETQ
The following applies: protein: recombinant; tags: N-terminal GST; dsDNA, one strand shown. In short, it runs like this: as §1

The target in a further assay is T5, ELF3 (Homo sapiens, UniProt P78545 1-371).
T5 sequence: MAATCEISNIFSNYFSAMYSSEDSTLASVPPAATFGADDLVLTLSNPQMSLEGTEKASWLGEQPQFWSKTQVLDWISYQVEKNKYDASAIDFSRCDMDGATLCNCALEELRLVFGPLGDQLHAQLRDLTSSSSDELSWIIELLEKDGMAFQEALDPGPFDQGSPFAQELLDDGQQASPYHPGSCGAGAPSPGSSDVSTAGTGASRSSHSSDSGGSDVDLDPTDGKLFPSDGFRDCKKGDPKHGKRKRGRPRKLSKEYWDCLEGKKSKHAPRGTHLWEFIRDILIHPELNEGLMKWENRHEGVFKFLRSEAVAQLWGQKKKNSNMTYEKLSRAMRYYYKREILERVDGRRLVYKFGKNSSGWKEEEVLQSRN
The following applies: protein: recombinant; tags: N-terminal GST; dsDNA, one strand shown. The gist of the method:
as §1

The target in a further assay is CRX (Homo sapiens, UniProt O43186 1-299). The following applies: protein: recombinant; tags: N-terminal GST; dsDNA, one strand shown. The gist of the method:
as §1

In another assay the target is ETV1 (Homo sapiens, UniProt P50549 1-477). The conditions noted are these: protein: recombinant; tags: N-terminal GST; dsDNA, one strand shown. The gist of the method:
as §1

Another assay concerns the target T6, ERF (Homo sapiens, UniProt P50548 1-548).
T6 sequence: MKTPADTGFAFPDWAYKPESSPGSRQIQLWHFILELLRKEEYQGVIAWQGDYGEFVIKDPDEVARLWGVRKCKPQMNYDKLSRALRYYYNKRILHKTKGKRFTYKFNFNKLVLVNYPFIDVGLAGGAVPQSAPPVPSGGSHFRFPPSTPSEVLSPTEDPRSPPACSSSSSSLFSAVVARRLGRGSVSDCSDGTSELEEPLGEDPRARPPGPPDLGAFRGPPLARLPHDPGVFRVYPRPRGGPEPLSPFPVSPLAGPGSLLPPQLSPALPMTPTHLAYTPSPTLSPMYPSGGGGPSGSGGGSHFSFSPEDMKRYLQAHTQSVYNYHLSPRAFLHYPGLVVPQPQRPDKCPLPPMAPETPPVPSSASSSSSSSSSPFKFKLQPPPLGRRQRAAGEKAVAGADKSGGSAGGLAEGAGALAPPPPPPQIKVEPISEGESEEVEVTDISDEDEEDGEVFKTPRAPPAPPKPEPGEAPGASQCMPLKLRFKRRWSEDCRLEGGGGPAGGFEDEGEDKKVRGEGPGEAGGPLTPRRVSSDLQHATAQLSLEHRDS
The following applies: protein: recombinant; tags: N-terminal GST; dsDNA, one strand shown. The gist of the method:
as §1

Another assay addresses T7, ETV3L (Homo sapiens, UniProt Q6ZN32 1-361).
T7 sequence: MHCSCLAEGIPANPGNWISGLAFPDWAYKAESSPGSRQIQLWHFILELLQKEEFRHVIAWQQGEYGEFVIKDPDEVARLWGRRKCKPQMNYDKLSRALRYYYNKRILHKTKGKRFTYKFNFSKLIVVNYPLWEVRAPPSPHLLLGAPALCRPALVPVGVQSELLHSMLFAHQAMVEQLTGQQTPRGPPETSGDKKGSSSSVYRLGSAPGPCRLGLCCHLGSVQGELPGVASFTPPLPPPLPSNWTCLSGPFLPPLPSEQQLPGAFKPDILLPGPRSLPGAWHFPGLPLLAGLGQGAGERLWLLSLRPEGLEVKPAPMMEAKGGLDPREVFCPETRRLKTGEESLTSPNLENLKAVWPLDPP
The following applies: protein: recombinant; tags: N-terminal GST; dsDNA, one strand shown. In short, it runs like this: as §1

The target of the next assay is T8, ETS2 (Homo sapiens, UniProt P15036 1-469).
T8 sequence: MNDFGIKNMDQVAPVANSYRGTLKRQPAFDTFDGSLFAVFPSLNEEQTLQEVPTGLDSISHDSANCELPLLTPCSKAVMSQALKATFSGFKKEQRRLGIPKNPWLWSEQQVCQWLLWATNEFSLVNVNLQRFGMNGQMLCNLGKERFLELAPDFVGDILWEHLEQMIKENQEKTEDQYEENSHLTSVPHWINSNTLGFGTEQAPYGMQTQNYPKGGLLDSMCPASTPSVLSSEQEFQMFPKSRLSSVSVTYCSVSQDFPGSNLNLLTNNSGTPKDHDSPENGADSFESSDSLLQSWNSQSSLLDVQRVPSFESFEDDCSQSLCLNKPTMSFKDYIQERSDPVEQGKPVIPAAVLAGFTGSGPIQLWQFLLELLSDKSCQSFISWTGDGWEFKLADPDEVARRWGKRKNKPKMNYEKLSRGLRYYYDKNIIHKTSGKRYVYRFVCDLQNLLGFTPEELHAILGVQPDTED
The conditions noted are these: protein: recombinant; tags: N-terminal GST; dsDNA, one strand shown. In short, it runs like this: as §1

Another assay has as its target T9, SPDEF (Homo sapiens, UniProt O95238 1-335).
T9 sequence: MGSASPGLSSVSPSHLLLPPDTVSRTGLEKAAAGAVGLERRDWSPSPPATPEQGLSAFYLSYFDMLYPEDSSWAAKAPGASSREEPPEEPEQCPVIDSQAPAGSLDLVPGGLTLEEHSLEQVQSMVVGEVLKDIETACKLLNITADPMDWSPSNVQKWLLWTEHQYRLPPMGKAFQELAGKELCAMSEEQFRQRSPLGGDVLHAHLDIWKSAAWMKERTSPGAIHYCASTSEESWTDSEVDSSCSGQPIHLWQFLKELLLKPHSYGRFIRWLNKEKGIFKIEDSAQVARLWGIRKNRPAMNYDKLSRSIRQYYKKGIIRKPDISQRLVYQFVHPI
The conditions noted are these: protein: recombinant; tags: N-terminal GST; dsDNA, one strand shown. The gist of the method: as §1

The target in a further assay is T10, ETV7 (Homo sapiens, UniProt Q9Y603 1-341).
T10 sequence: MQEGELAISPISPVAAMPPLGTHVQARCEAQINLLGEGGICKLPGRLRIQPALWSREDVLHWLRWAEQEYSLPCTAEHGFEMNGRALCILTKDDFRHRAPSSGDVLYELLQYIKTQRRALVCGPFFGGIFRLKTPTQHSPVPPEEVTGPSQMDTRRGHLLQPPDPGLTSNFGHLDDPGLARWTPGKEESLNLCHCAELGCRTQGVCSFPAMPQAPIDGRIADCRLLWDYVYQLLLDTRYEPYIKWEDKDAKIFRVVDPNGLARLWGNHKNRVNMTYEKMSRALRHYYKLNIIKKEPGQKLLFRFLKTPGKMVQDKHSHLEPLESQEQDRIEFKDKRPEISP
The following applies: protein: recombinant; tags: N-terminal GST; dsDNA, one strand shown. The gist of the method: as §1

Another assay addresses T11, ELF5 (Homo sapiens, UniProt Q9UKW6-2 1-255).
T11 sequence: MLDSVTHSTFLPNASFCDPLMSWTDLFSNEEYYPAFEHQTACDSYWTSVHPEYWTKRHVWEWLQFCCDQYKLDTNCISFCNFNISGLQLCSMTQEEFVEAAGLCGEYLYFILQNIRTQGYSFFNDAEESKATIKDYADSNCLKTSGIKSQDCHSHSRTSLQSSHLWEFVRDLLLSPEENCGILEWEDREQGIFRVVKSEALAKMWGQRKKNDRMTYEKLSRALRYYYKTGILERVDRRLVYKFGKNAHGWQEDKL
The following applies: protein: recombinant; tags: N-terminal GST; dsDNA, one strand shown. In short, it runs like this: as §1

A further assay has as its target T12, ETV3 (Homo sapiens, UniProt P41162-2 1-143).
T12 sequence: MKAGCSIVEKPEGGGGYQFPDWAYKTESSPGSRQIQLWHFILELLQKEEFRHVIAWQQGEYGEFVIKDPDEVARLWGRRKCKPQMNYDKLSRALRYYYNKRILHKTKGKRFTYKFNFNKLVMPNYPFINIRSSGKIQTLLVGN
The following applies: protein: recombinant; tags: N-terminal GST; dsDNA, one strand shown. In short, it runs like this:
as §1

Another assay deals with ETV6 (Homo sapiens, UniProt P41212 1-452). The conditions noted are these: protein: recombinant; tags: N-terminal GST; dsDNA, one strand shown. The gist of the method:
as §1

Consider one sequence from paper PMC7862700, “An all-to-all approach to the identification of sequence-specific readers for epigenetic DNA modifications on cytosine”.

Chain of HSF1 (Q00613 whole entry): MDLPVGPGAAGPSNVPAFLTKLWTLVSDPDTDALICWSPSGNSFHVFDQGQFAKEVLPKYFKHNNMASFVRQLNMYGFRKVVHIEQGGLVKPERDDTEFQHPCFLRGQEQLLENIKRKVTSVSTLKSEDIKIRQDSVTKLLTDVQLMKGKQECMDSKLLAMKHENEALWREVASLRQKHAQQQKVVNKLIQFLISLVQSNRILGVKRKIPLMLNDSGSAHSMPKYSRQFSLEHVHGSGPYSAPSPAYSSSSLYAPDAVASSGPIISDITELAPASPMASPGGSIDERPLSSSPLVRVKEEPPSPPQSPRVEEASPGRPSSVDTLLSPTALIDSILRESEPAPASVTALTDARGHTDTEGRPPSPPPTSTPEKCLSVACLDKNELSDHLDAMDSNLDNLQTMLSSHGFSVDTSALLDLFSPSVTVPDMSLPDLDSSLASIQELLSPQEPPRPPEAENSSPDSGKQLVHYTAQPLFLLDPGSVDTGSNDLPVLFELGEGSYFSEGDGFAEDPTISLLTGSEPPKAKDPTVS
Chain of CRX (O43186 whole entry): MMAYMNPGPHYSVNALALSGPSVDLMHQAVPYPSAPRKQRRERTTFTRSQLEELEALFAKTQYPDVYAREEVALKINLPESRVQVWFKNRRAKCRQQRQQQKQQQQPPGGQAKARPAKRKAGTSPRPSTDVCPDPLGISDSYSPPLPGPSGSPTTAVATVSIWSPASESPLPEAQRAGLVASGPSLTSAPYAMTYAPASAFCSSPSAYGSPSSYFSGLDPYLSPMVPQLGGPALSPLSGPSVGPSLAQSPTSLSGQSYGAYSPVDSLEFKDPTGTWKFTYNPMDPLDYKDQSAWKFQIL
Chain of ETV5 (P41161 whole entry): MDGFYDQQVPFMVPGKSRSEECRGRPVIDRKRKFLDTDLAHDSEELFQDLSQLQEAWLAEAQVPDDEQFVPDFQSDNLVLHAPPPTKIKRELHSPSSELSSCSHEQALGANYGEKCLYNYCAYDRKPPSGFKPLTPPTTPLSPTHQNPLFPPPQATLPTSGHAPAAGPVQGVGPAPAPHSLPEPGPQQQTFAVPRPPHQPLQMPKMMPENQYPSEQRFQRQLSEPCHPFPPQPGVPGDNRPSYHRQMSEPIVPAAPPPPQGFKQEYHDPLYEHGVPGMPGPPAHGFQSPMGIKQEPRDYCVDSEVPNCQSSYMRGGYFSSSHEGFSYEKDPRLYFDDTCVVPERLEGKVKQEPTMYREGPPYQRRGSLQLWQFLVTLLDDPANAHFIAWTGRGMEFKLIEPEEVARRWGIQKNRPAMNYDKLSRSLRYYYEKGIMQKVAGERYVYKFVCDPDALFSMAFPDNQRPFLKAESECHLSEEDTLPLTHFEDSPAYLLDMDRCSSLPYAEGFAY
Chain of ETV6 (P41212 whole entry): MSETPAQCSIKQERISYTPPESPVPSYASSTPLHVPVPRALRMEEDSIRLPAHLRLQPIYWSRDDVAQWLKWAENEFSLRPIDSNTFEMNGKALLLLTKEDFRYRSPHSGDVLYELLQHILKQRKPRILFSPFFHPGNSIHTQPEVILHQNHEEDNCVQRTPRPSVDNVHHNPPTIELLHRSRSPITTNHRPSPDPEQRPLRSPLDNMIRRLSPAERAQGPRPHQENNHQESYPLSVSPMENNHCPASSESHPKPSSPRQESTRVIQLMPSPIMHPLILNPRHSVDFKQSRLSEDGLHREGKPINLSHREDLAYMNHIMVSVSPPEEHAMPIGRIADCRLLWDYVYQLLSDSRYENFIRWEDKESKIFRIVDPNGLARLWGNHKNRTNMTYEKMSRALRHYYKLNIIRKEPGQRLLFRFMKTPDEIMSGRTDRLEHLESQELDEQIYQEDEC
Chain of ELF4 (Q99607 whole entry): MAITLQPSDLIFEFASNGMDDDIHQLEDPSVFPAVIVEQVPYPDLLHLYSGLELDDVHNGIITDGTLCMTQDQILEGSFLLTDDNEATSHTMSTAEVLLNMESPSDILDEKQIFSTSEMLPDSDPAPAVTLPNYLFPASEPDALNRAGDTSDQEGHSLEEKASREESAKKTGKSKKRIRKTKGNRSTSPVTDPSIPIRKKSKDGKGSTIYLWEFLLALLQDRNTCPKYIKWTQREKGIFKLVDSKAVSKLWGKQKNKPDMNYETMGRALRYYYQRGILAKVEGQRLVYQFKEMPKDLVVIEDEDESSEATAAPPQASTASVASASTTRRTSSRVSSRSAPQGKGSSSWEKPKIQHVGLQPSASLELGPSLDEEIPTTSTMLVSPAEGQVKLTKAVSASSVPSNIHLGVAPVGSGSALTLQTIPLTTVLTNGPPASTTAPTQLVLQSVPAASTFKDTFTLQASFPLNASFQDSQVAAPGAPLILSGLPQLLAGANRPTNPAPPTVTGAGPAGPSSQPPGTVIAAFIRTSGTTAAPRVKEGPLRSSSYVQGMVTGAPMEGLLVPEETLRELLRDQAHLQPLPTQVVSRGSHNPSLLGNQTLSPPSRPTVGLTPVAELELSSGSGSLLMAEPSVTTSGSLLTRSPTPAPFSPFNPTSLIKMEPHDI
Chain of ETV1 (P50549 whole entry): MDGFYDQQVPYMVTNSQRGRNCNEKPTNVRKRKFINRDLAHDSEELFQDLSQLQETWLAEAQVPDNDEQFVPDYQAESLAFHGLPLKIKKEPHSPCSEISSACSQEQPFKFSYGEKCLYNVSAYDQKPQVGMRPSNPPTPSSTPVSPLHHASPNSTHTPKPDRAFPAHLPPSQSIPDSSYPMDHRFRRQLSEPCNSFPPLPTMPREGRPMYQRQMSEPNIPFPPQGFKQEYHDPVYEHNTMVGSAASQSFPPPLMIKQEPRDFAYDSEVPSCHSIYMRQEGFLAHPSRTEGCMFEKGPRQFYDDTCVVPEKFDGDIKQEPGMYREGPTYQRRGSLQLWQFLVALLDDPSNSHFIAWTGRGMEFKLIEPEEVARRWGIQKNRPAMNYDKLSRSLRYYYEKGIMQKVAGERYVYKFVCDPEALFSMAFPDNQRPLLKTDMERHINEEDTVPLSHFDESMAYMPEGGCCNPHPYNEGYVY

Consider CTAAGT, for which the binding signal in the assay with FEV was 1.13 fold enrichment (6-mer frequency, TF over GST control); with ETV5 it was 1.18 fold enrichment (6-mer frequency, TF over GST control); with HSF1, 1.3 fold enrichment (6-mer frequency, TF over GST control); with SPIC it was 1.24 fold enrichment (6-mer frequency, TF over GST control); in the assay with ELF4 it was 1.24 fold enrichment (6-mer frequency, TF over GST control); in the assay with ELK4, 1.13 fold enrichment (6-mer frequency, TF over GST control). Moreover, the binding signal was 1.24 fold enrichment (6-mer frequency, TF over GST control) with ETV2; 1.02 fold enrichment (6-mer frequency, TF over GST control) with ELF3; 1.8 fold enrichment (6-mer frequency, TF over GST control) in the assay with CRX; 1.18 fold enrichment (6-mer frequency, TF over GST control) with ETV1; 1.13 fold enrichment (6-mer frequency, TF over GST control) with ERF; 1.33 fold enrichment (6-mer frequency, TF over GST control) with ETV3L. Also, the binding signal with ETS2 was 1.23 fold enrichment (6-mer frequency, TF over GST control); with SPDEF it was 1.3 fold enrichment (6-mer frequency, TF over GST control); in the assay with ETV7, 1.29 fold enrichment (6-mer frequency, TF over GST control); with ELF5, 1.17 fold enrichment (6-mer frequency, TF over GST control); with ETV3, 1.21 fold enrichment (6-mer frequency, TF over GST control); with ETV6 it was 1.27 fold enrichment (6-mer frequency, TF over GST control).
